Measurements taken from PubChem BioAssay (NCATS).
Records with an inconclusive call do not appear. Unless noted, calls come from the whole dose curve; as a rule, active = well fitted curve in either direction with a large enough effect (not every such curve was filed as active); inconclusive = small, poorly fitted or top-dose-only effect, or another doubt; inactive = flat fitted curve, though single readings scatter.

Key:
[1] = AP1 Signaling Pathway (AID 357); conditions: ME-180 AP-1-bla reporter, EGF-induced, beta-lactamase ratio, 5 h; at 17.2 µM (top of the series) unless noted; note: % is set by controls: 0 for no effect and ±100 for the full control effect
Summary of the method: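 AP-1-bla ME-180 cells with beta-lactamase reporter under AP-1 response element, stimulated with EC50 EGF; compounds titrated, 5 hours at 37 degrees Celsius. CCF4 read at 460/530 nm ratio; positive and negative modulators judged by AC50.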

[2] = NFAT Signaling Pathway (AID 444); conditions: Jurkat NFAT-bla M1, carbachol, beta-lactamase ratio, 5 h; at 17.2 µM (top of the series) unless noted;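 note: carbachol stimulus at about its EC50 of 1 µM final; % is set by controls: 0 for no effect and ±100 for the full control effect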
Summary of the method: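 Jurkat cells with NFAT-driven β-lactamase reporter and co-expressed M1 receptor, stimulated with carbachol (final 1 uM, ~EC50), compound titration, 5 h at 37 °C. CCF4 loaded 1 h at RT; 460/530 nm ratio gave %activity and AC50.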

[3] = Stat Signaling Pathway (AID 446); conditions: ME-180 SIE beta-lactamase reporter, IL-6 stimulated, 5 h; at 17.2 µM (top of the series) unless noted;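 note: ME-180 cervical cancer cells given 40 pM IL-6 alongside compound; SIE-controlled beta-lactamase reporter measured as 460/530 nm FRET emission ratio; % is set by controls: 0 for no effect and ±100 for the full control effect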
Summary of the method: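 ME-180 SIE-bla cells; overnight plating; cpd + IL-6 40 pM, 5 h, 37 C; LiveBLAzer 2.5 h RT; 460/530 nm emission ratio. Normalized to 300 pM IL-6 and 125 nM JAK inhibitor controls.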

[4] = target: Glucocorticoid receptor (Homo sapiens) (UniProt P04150); assay: GR-GFP Redistribution (AID 450;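 active = compounds whose dose series gives a full or clear partial fitted curve of increased nuclear translocation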; note: potency is the fitted concentration of half-maximal effect)
Sequence of Glucocorticoid receptor (Homo sapiens) (P04150 whole entry, looked up): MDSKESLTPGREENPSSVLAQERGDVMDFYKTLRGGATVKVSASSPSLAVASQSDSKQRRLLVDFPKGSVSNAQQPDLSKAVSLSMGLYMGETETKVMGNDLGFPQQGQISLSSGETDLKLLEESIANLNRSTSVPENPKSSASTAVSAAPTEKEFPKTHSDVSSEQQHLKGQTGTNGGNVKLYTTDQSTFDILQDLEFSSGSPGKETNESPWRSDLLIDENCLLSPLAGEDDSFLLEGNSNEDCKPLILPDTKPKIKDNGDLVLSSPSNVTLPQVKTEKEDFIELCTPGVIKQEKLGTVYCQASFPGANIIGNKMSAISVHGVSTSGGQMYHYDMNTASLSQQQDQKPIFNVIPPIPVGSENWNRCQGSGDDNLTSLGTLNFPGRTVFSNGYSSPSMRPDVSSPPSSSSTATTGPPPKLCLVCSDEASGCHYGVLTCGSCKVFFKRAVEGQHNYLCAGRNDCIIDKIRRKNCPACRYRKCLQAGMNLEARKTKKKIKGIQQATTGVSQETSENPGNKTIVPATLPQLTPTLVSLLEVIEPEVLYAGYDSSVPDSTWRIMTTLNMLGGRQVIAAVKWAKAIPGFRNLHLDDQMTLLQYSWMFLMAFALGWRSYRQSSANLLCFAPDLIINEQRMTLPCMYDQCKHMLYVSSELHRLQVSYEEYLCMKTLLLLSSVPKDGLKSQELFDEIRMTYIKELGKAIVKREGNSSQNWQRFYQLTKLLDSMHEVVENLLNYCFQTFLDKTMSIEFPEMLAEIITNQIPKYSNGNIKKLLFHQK

CC(=N\O)/C(CN(C)C)=N/O
inactive: activity change, negative = inhibition [1] -9.85% | activity change, negative = inhibition [2] 13% | activity, negative = inhibition [3] 12% | Potency [4] > 20.6 µM

COc1cc(=O)[nH]c(=O)n1CC(=O)c1ccccc1
inactive: activity change, negative = inhibition [1] 1.4% | activity change, negative = inhibition [2] 3.25% | activity, negative = inhibition [3] 5.97% | Potency [4] > 20.6 µM

COc1ccc2c(c1OC)C(=O)N1c3ccccc3SC21 (centres undefined)
inactive: activity change, negative = inhibition [1] 2.44% | activity change, negative = inhibition [2] 6% | activity, negative = inhibition [3] -2.16% | Potency [4] > 20.6 µM

CC1(C)Cc2[nH]c(=O)c(C#N)cc2CS1
inactive: activity change, negative = inhibition [1] 19.5% | activity change, negative = inhibition [2] -1.45% | activity, negative = inhibition [3] 10.8% | Potency [4] > 20.6 µM

COc1cccc(OC)c1OCCN1CCN(C(=O)c2ccco2)CC1
inactive: activity change, negative = inhibition [1] 17.1% | activity change, negative = inhibition [2] -6.56% | activity, negative = inhibition [3] 11.8% | Potency [4] > 20.6 µM

Cc1cc(=O)n(CCC(=O)O)c2ccccc12
inactive: activity change, negative = inhibition [1] 4.89% | activity change, negative = inhibition [2] 1.73% | activity, negative = inhibition [3] 3.32% | Potency [4] > 20.6 µM

O=C(Nc1ccc(Cl)cn1)C1CCCN1S(=O)(=O)c1ccccc1 (centres undefined)
inactive: activity change, negative = inhibition [1] -9.31% | activity change, negative = inhibition [2] -4.11% | activity, negative = inhibition [3] -6.7% | Potency [4] > 20.6 µM

Nc1nnc(CSc2ccc(Cl)cc2)s1
inactive: activity change, negative = inhibition [1] 18.1% | activity change, negative = inhibition [2] -0.614% | activity, negative = inhibition [3] 2.04% | Potency [4] > 20.6 µM

Cc1cc(=O)n2[nH]c(N3C(=O)CCC3=O)nc2n1
inactive: activity change, negative = inhibition [1] 5.03% | activity change, negative = inhibition [2] -4.69% | activity, negative = inhibition [3] 11.6% | Potency [4] > 20.6 µM

Brc1ccc(-c2cnnc(N3CCCC3)n2)cc1
inactive: activity change, negative = inhibition [1] -13.4% | activity change, negative = inhibition [2] 0.485% | activity, negative = inhibition [3] 6.79% | Potency [4] > 20.6 µM

COc1cccc(C2/C(=C(\O)c3ccc4c(c3)OCCO4)C(=O)C(=O)N2CCCN(C)C)c1OC (centres undefined)
inactive: activity change, negative = inhibition [1] 4.3% | activity change, negative = inhibition [2] 5.21% | activity, negative = inhibition [3] 4.4% | Potency [4] > 20.6 µM

COc1ccc(C(CC(=O)N2CCOCC2)C(C)C)cc1 (centres undefined)
inactive: activity change, negative = inhibition [1] 8.67% | activity change, negative = inhibition [2] 3.99% | activity, negative = inhibition [3] -3.69% | Potency [4] > 20.6 µM

CCOC(=O)C1CCCN(c2nc3ccccc3nc2C(C#N)C(=O)OCCOC)C1 (centres undefined)
inactive: activity change, negative = inhibition [1] -28.5% | activity change, negative = inhibition [2] -3.48% | activity, negative = inhibition [3] -2.06% | Potency [4] > 20.6 µM

Cn1c(=O)c2c(nc(NCCCO)n2Cc2cccc(C(F)(F)F)c2)n(C)c1=O
inactive: activity change, negative = inhibition [1] 8.4% | activity change, negative = inhibition [2] 7.97% | activity, negative = inhibition [3] -3.72% | Potency [4] > 20.6 µM

COc1ccccc1C1C(C#N)=C(N)Oc2cc(C)n(Cc3ccccn3)c(=O)c21 (centres undefined)
inactive: activity change, negative = inhibition [1] -12.5% | activity change, negative = inhibition [2] -9.78% | activity, negative = inhibition [3] -1.34% | Potency [4] > 20.6 µM

COc1ccc(C2C(C#N)=C(C)NC3=C2C(=O)c2ccccc23)cc1 (centres undefined)
inactive: activity change, negative = inhibition [1] -6.13% | activity change, negative = inhibition [2] -27.8% | activity, negative = inhibition [3] -7.06% | Potency [4] > 20.6 µM

CCOC(=O)CNC(=O)CCCCCC(=O)NCC(=O)OCC
inactive: activity change, negative = inhibition [1] 7.11% | activity change, negative = inhibition [2] 1.76% | activity, negative = inhibition [3] 7.81% | Potency [4] > 20.6 µM

O=C(c1ccc(=O)oc1)N1CCN(c2ccc(F)cc2)CC1
inactive: activity change, negative = inhibition [1] 2.08% | activity change, negative = inhibition [2] -11.6% | activity, negative = inhibition [3] -4.16% | Potency [4] > 20.6 µM

CCCCOc1ccc(C2CC(=O)N(C)C2=O)cc1 (centres undefined)
inactive: activity change, negative = inhibition [1] -14.6% | activity change, negative = inhibition [2] -3.42% | activity, negative = inhibition [3] 4.12% | Potency [4] > 20.6 µM

CCCC1C2C(=O)N(c3ccccc3OC)C(=O)C2ON1c1ccccc1 (centres undefined)
inactive: activity change, negative = inhibition [1] 1.4% | activity change, negative = inhibition [2] 4.89% | activity, negative = inhibition [3] 0.927% | Potency [4] > 20.6 µM

CCOC(=O)C1=C(N)n2c(s/c(=C\c3ccco3)c2=O)=C(C(=O)OC(C)C)C1c1ccco1 (centres undefined)
inactive: activity change, negative = inhibition [1] 9.43% | activity change, negative = inhibition [2] -23.7% | activity, negative = inhibition [3] 4.26% | Potency [4] > 20.6 µM

CCN(CC)CCN1C(=O)c2ccccc2NC1c1cc(OC)c(OC)c(OC)c1 (centres undefined)
inactive: activity change, negative = inhibition [1] 8.96% | activity change, negative = inhibition [2] 5.73% | activity, negative = inhibition [3] 10.5% | Potency [4] > 20.6 µM

CC(=O)C1=C(O)C(=O)N(c2ccc(C(=O)O)cc2)C1c1ccccc1 (centres undefined)
inactive: activity change, negative = inhibition [1] 5.75% | activity change, negative = inhibition [2] -2% | activity, negative = inhibition [3] 0.835% | Potency [4] > 20.6 µM

CCOC(=O)/C(C#N)=C1/SC(CCO)C(=O)N1c1ccccc1 (centres undefined)
inactive: activity change, negative = inhibition [1] -6.66% | activity change, negative = inhibition [2] 2.53% | activity, negative = inhibition [3] -3.36% | Potency [4] > 20.6 µM

CCOC(=O)CNC(=O)CNC(=O)c1ccc(OC)cc1
inactive: activity change, negative = inhibition [1] 8.37% | activity change, negative = inhibition [2] -1.87% | activity, negative = inhibition [3] 14.1% | Potency [4] > 20.6 µM

Cc1cc(N2C(=O)C(=O)/C(=C(/O)c3ccc(F)cc3)C2c2cccc(Br)c2)no1 (centres undefined)
inactive: activity change, negative = inhibition [1] -7.98% | activity change, negative = inhibition [2] 2.37% | activity, negative = inhibition [3] -29.1% | Potency [4] > 20.6 µM
